Bioassay records as filed in PubChem.
rCAG binder = molecules binding r(CAG) RNA repeats; r(CAG) RNA repeat, TO-PRO-1 dye displacement fluorescence; inhibition, % at 3 µM; 370,000 tested, 1.3% active; AID 651821;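 active means inhibition above the plate cutoff, the mean of all test compounds on that plate plus 3 SD, cut at about 35% in these data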;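 further: 0% = DMSO alone and 100% = 100 µM mitoxantrone as full dye displacement; higher means more dye released from RNA so lower well fluorescence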
sPLA2-III inh = Blocks human group III sPLA2 activity; QFRET BODIPY PC-A2 liposome hydrolysis, fluorescence; inhibition, % at 12.2 µM; Q9NZ20; AID 743126; 370,000 tested, 0.56% active;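 active means inhibition above mean plus 3 SD of compounds lying within the high and low control bounds, cut at about 19% in these data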;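 further: 0% = median of test compound wells and 100% = no enzyme DMSO wells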
Target sequence (Q9NZ20 whole entry, looked up): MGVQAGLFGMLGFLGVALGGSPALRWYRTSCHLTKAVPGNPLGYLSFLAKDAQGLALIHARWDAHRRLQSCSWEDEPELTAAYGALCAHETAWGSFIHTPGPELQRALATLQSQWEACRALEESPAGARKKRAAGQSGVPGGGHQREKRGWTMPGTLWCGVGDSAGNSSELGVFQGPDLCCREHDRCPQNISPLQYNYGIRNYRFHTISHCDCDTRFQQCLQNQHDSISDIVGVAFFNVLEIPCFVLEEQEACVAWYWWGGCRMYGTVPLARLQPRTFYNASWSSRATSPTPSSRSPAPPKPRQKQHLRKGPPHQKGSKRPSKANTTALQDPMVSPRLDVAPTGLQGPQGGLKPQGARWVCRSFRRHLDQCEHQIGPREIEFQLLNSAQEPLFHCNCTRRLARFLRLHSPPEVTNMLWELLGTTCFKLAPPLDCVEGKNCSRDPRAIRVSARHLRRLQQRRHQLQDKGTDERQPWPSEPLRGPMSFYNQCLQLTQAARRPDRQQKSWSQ
MsrA inhibitor = bovine MsrA inhibition; purified bovine MsrA, absorbance read-out; 360,000 tested, 0.75% active; inhibition, % at 15.5 µM; in the data active means inhibition above about 4.5%;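 further: 0% = vehicle wells with enzyme and 100% = reference inhibitor wells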
bovine MsrA act = activates bovine MsrA enzyme | purified bovine MsrA, absorbance read-out | activation, % at 10.6 µM | 360,000 tested, 0.3% active | AID 602163; in the data active means activation above about 7.5%;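 further: 0% = vehicle and 100% = reference activator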
PG9 binder = small molecules binding HIV-1 gp120 antibody PG9 | TR-FRET gp120-PG9 antibody binding | inhibition, % at 6.7 µM | 360,000 tested, 0.43% active; in the data active means inhibition above about 8.5%
rCAG binder conf = r(CAG) RNA repeat binding, confirmation; 4,300 tested, 70% active; inhibition, % at 3 µM; AID 652065; shares compounds with rCAG binder; TO-PRO-1 dye displacement fluorescence;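 active means inhibition above a per-plate cutoff, the mean inhibition of sample wells plus 3 SD, cut at about 35% in these data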;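 further: loss of TO-PRO-1 fluorescence as compound displaces dye from 1x1 AA loop RNA; 0% = DMSO only wells and 100% = 100 µM mitoxantrone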
dCAG dye counter = DNA CAG dye complex inhibition counter-screen. shares compounds with rCAG binder. d(CAG) DNA oligo TO-PRO-1 dye displacement, fluorescence. inhibition, % at 3 µM. 4,300 tested, 94% active. AID 652068;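 active means inhibition above its plate's cutoff, the mean test-well inhibition plus 3 SD, cut at about 4.8% in these data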;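 further: 0% = DNA dye mix with DMSO and 100% = 100 µM mitoxantrone; hits displace the dye from DNA and so lower well fluorescence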
An asterisk follows results filed as active; / = not tested or not shown. Rows were chosen to be rich in hits. Some 3.2% of all compounds tested hit in one or more screens of this group.

SMILES	rCAG binder	sPLA2-III inh	MsrA inhibitor	bovine MsrA act	PG9 binder	rCAG binder conf	dCAG dye counter
CC[C@@H]1C=C(C(=O)O)[C@H](c2ccc(Cl)c(Cl)c2)N1S(=O)(=O)c1ccc(C)cc1	46*	-21	0	-2	0	41*	12*
COC(=O)[C@]12C[C@H](CC(=O)NCc3ccc(C)o3)C(=O)N(CCC3=CCCCC3)C1=C[C@H](C(C)C)O[C@@H]2C1CC1	6	-8	/	/	/	/	/
O=C(CCN1CCN(c2ccccc2)CC1)N/N=C/c1ccc(O)c(O)c1O	56*	-9	0	-13	-3	45*	21*
O=C(O)c1cc(-c2ccc(/C=C3/SC(=S)N(Cc4ccccc4)C3=O)o2)ccc1Cl	16	-1	1	-3	-3	/	/
COc1ccc(CN2CN3Cc4ccc(C)cc4C3CS2(=O)=O)cc1 (stereo not given)	6	-6	/	/	/	/	/
COc1cc(/C=C2/SC(=NCc3ccccc3)N(Cc3ccccc3)C2=O)ccc1O	38*	-20	2	-1	3	42*	23*
CCOC(=O)c1ccc(NS(=O)(=O)c2ccc3[nH]c(=O)[nH]c3c2)cc1	6	-8	0	-11	1	/	/
Cc1ccc(S(=O)(=O)NC[C@@H]2C[C@H](c3ccccc3)ON2S(=O)(=O)c2ccc(C)cc2)cc1	/	-22	/	/	/	/	/
Cc1c(Cc2ccccc2)c(=O)oc2cc(OCC(=O)NC(Cc3ccc(Cl)cc3)C(=O)O)ccc12 (stereo not given)	52*	-53	1	-4	2	66*	25*
Cc1ccc(C(C)C)c(OCC(=O)NS(=O)(=O)c2ccc(Cl)cc2)c1	51*	-27	1	-4	-3	36*	7.0*
CCc1ccc(NC(=O)CN(c2ccc(OC)cc2)S(=O)(=O)c2c(C)[nH]c(=O)[nH]c2=O)cc1	40*	-33	1	-5	-1	25	4
COc1ccc(/C=N/N=C/c2ccc(OC)c(OC)c2)cc1OC	-4	5	2	3	1	/	/
Cc1cc(NS(=O)(=O)c2ccc(NC(=O)Cc3ccc(Cl)c(Cl)c3)cc2)no1	49*	-41	-1	-4	1	35*	8.8*
COC(=O)C1CN(C2CCCC2)CCS(=O)(=O)N1Cc1ccc(Cl)cc1 (stereo not given)	4	11	/	/	/	/	/
CC1=Nc2nc(N3CCCCC3)c(C#N)c3c4c(nc(c23)N1)N(c1ccc(C(C)C)cc1)C(=O)C4	62*	-8	2	-2	2	38*	22*
Oc1c(Br)cc(/C=N/n2c(-c3ccccc3)n[nH]c2=S)cc1Br	0	4	3	2	-1	/	/
O=C1NC[C@H](Cc2ccccc2)N(C[C@@H]2CCCN2C[C@H](Cc2ccccc2)N2C[C@H](Cc3ccc(O)cc3)N(CCc3ccccc3)C(=O)C2=O)C1=O	7	-20	0	1	0	/	/
Cc1coc2c1C(=O)C(=O)c1c-2ccc2c1CCCC2(C)C	43*	0	1	-4	-1	23	13*
COc1cccc(NC(=O)Nc2nc(SC(C)(C)C)ns2)c1	74*	-37	-1	-4	0	41*	32*
CCCN1C(=O)c2ccc(C(=O)Nc3ccccc3C(=O)O)cc2C1=O	54*	-8	2	-2	0	36*	7.0*
COc1ccc(C2C(C(=O)N3CCOCC3)CC(=O)N2c2ccc(OC)cc2)cc1 (stereo not given)	3	4	/	/	/	/	/
CCNC(=S)NNC(=O)c1cc(-c2ccc(OCC)cc2)nc2ccccc12	43*	8	3	-12	1	48*	16*
S=c1[nH]c2ccc(Cl)cc2[nH]1	1	1	-1	-2	4	/	/
COc1ccccc1CCC[C@@H](CCS(=O)(=O)C(C)C)CC1CCCCC1	4	-4	/	/	/	/	/
COc1ccc(Oc2ccc(C(F)(F)F)cc2NC(=O)CC(CC(=O)O)c2ccccc2)cc1 (stereo not given)	46*	-20	-1	3	0	42*	8.0*
SMILES	rCAG binder	sPLA2-III inh	MsrA inhibitor	bovine MsrA act	PG9 binder	rCAG binder conf	dCAG dye counter
O=C(Nc1ccc(Nc2ccccc2)cc1)c1ccc(Cl)c([N+](=O)[O-])c1	17	0	2	0	2	/	/
O=C(N/N=C/C=C/c1ccccc1[N+](=O)[O-])c1cccs1	-1	-4	2	-4	0	/	/
CCOC(=O)CC(=O)CSc1nc(-c2ccccc2)cc(-c2ccccc2)c1C#N	11	-20	0	-4	-2	/	/
CC(=O)N1c2ccccc2NC2=C(C(=O)CCC2)C1c1ccc(F)cc1 (stereo not given)	-3	-1	3	-2	-1	/	/
O=S(=O)(Nc1nc2ccc(S(=O)(=O)N3CCCCC3)cc2s1)c1ccccc1	72*	-45	-1	-4	-2	65*	28*
CCC(=O)Nc1ccc(S(=O)(=O)Nc2cc(C)on2)cc1	-1	0	0	-3	-1	/	/
O=C(O)CN1C(=O)/C(=C\c2cc([N+](=O)[O-])ccc2OCc2ccccc2Cl)SC1=S	86*	-19	1	-2	-2	85*	54*
CCN=C1S/C(=C\c2ccc(O)c(OCC)c2)C(=O)N1CC	10	-17	3	-1	-2	/	/
COc1ccc(NS(=O)(=O)c2ccc(O)c(NC(=O)c3ccc(S(=O)(=O)N4CCCC4)cc3)c2)cc1	74*	-40	2	0	-1	50*	18*
Cc1ccc(C)c(NC(=O)CSc2sc3c(O)cc(=O)[nH]c3c2C#N)c1	51*	6	2	1	1	29	11*
O=C(O)CCCn1c(O)c(C=C2N=c3ccccc3=N2)sc1=S	45*	-12	1	-2	-5	29	6.7*
COC(=O)[C@]12C[C@H](CC(=O)N3CCN(C(=O)c4ccco4)CC3)C(=O)N(CCc3ccc(OC)c(OC)c3)C1=C[C@H](C(C)(C)C)O[C@@H]2C	4	-8	/	/	/	/	/
COC(=O)[C@H]1C[C@@]2(C#N)c3ccccc3N(C(=O)OC(C)(C)C)[C@H]2N1C(=O)OC(C)(C)C	-1	6	/	/	/	/	/
O=C(CC1S/C(=N/N=C/C=C/c2ccccc2)NC1=O)Nc1ccc(Cl)c(Cl)c1 (stereo not given)	12	0	0	-2	1	/	/
O=C1CCCC2=C1C(c1ccc(Br)cc1)c1c([nH]c(=S)[nH]c1=O)N2 (stereo not given)	24	2	3	5	-2	/	/
COc1ccc(/C=N/NC(=O)c2cccc([N+](=O)[O-])c2)cc1O	4	-7	1	-3	-3	/	/
CN(C(=O)[C@@H](C1CC1)[C@@H](O)c1ccc2ccccc2c1)c1ccccc1	-3	0	/	/	/	/	/
Cc1cc(NS(=O)(=O)c2ccc(NC(=O)COc3c(C)cc(Br)cc3C)cc2)no1	71*	-52	-1	-2	-1	63*	26*
COC(=O)[C@]12C[C@H](CC(=O)NCc3cccs3)C(=O)N(Cc3ccco3)C1=C[C@H](C(C)C)O[C@@H]2C1CC1	1	-2	/	/	/	/	/
CCOc1ccc(/C=C/C(=O)c2cc(Br)ccc(=O)c2O)cc1	61*	10	2	-6	-3	47*	22*
CCOC(=O)C1CCCN(C/C(O)=C(\C#N)c2nc(-c3ccc(Cl)cc3)cs2)C1 (stereo not given)	35*	-27	2	-10	1	58*	17*
